Growth data for seven molecules are collected here from PubChem BioAssay (NCI).

About 83,000 compounds went through this panel and 20% of them were active in at least one assay; those are over-represented in the sample as a whole.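 Each cell line was grown in a 96-well plate and treated with one concentration of compound for 48 hours. Values below 10 were considered active.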 Unmarked numbers belong to inactive results. The source made the active and inactive calls.

What all share (test): NCI-60 one-dose screen, 48 h (100 = growth as untreated, 0 = no growth, -100 = all killed)
What all share (conditions): 10 µM unless noted

For assay [1], the system named is K-562 leukemia.
In assay [2] the test system is MALME-3M melanoma.
For assay [3], the system named is MDA-MB-231 breast.
The test system of assay [4] is RXF 393 renal.
Assay [5] concerns SF-268 CNS.
In assay [6] the test system is SF-295 CNS.
Assay [7] relates to SF-539 CNS.
In assay [8] the test system is UACC-257 melanoma.
The test system of assay [9] is M14 melanoma.
For assay [10], the system named is HCT-15 colon.
The subject of assay [11] is HT29 colon.
In assay [12] the test system is SNB-75 CNS.
For assay [13], the system named is SNB-19 CNS.
For assay [14], the system named is U251 CNS.
The subject of assay [15] is PC-3 prostate.
The subject of assay [16] is SK-MEL-5 melanoma.
Assay [17] has as its system UACC-62 melanoma.
Assay [18] concerns LOX IMVI melanoma.
Assay [19] has as its system SK-MEL-28 melanoma.
Assay [20] relates to SK-MEL-2 melanoma.

As for `COc1ccc(-c2nc3ccc(-c4nnc(SCC(=O)Nc5ccc(C(=O)/C=C/c6ccccc6)cc5)o4)cc3[nH]2)cc1OC`, the growth in assay [1] was 91.6%; in assay [2], 97.1%; in [3], 91.2%; in [4], 110%; in assay [5] it was 106%; in assay [6], 94.9%. In addition, the growth in [7] was 83.7%; in assay [8], 110%; in assay [9], 108%; in [10], 91.8%; in assay [11] it was 103%; in assay [12], 90.3%. Besides, the growth in assay [13] is 107%; in assay [14] it was 93.2%; in assay [15], 101%; in assay [16], 95.5%; in assay [17], 95%; in assay [18] it was -11.8% (active). The figures for the growth in [19] and in assay [20] were 105% and 108%, respectively.
Regarding `O=C(N/N=C/c1ccc(Br)s1)c1[nH]c2ccc(Br)cc2c1-c1ccccc1`, the growth in assay [1] was 7.72% (active); in [2], 55.1%; in [3], 4.67% (active); in assay [4], 60%; in assay [5] it was 37.2%; in assay [6] it was 14.8%. The growth in assay [7] is 0.701% (active); in assay [8], 57.2%; in assay [9] it was 2.05% (active); in [10] it was 12.4%; in assay [11], 5.61% (active); in assay [12] it was 39.5%. For the same molecule, the growth was 31.3% in assay [13]; 24.4% in assay [14]; 28.8% in [15]; -27.3% (active) in [16]; 41.7% in assay [17]; 63.1% in assay [19]. In [20], the growth was 18.7%.
With `C=CCn1c(SCC(=O)c2ccc(Br)cc2)nnc1-c1c[nH]c2ccccc12`, the growth in assay [1] is 85.5%; in assay [2], 90.7%; in assay [3], 96.9%; in [4], 113%; in assay [5], 102%; in assay [6], 93.2%. In addition, the growth is 91.8% in assay [7]; 108% in [8]; 97.4% in assay [9]; 99% in assay [10]; 104% in assay [11]; 106% in assay [12]. The growth in assay [13] was 100%; in [14], 99.9%; in assay [15], 78.3%; in [16], 95.9%; in assay [17], 83.1%; in assay [19], 96.1%. In assay [20], the growth is 115%.
For `O=C(N/N=C/c1ccc([N+](=O)[O-])s1)c1[nH]c2ccc(Br)cc2c1-c1ccccc1`, the growth is 5.34% (active) in assay [1]; 14.8% in [2]; -24.1% (active) in assay [3]; 39.3% in assay [4]; 36.4% in assay [5]; 23.8% in [6]. Besides, the growth was -21.2% (active) in assay [7]; 58% in assay [8]; -34.5% (active) in [9]; 4.77% (active) in assay [10]; -22.4% (active) in [11]; 26.2% in assay [12]. The growth was 27.1% in [13]; 9.11% (active) in assay [14]; 26.5% in assay [15]; -76.6% (active) in [16]; 17.6% in assay [17]; 38.5% in assay [19]. Also, the growth in assay [20] was -19.4% (active).
With `[Cl][Ru].c1ccc(-c2cc(-c3ccccn3)nc(-c3ccccn3)c2)cc1.c1ccc(-c2ccnc3c2ccc2c(-c4ccccc4)ccnc23)cc1`, the growth in assay [1] was 1.44% (active); in assay [2] it was -34.3% (active); in assay [3] it was -48.4% (active); in assay [4] it was -39% (active); in assay [5], 13.8%; in [6], -23.1% (active). The growth in assay [7] is -20.5% (active); in assay [8], -28.7% (active); in [9], -57.1% (active); in assay [10], 45.8%; in assay [11], -47.6% (active); in [12], -20% (active). Further, the growth in [13] is 12.2%; in assay [14] it was -54.8% (active); in assay [15], -7.82% (active); in assay [16], -94.9% (active); in [17], -68% (active); in assay [19], -73.5% (active). The growth in assay [20] was -91.6% (active).
As to `C#Cc1nc(C2=C(C)C(=N\O)/C(=N/O)C2)cs1`, the growth in [1] is 94%; in assay [2] it was 94.4%; in assay [3], 61.4%; in [4] it was 104%; in assay [5], 86.1%; in assay [6] it was 101%. The growth in [7] was 93.9%; in assay [8] it was 102%; in assay [9], 89.6%; in [10], 94.5%; in assay [11] it was 111%; in assay [12], 60%. For the same molecule, the growth is 95.6% in assay [13]; 103% in assay [14]; 90.6% in assay [15]; 99% in assay [16]; 91.8% in [17]; 111% in [19]. Further, the growth in assay [20] was 108%.
In the case of `Clc1ccc2oc3c(NCCCN4CCOCC4)c4ccccc4nc3c2c1`, the growth in [1] was 1.61% (active); in assay [2], 24.1%; in assay [3], 25.2%; in assay [4], 13.9%; in assay [5], 38.1%; in assay [6] it was 17.4%. In addition, the growth in assay [7] is 19.9%; in assay [8], 50.5%; in assay [9], 31.8%; in assay [10], 3.77% (active); in [11], 14%; in assay [12], 24.7%. Also, the growth in assay [13] was 35.9%; in assay [14], 23%; in assay [15] it was 40.7%; in assay [16], 44.2%; in assay [17] it was 40%; in assay [19], 36.9%. Further, the growth in assay [20] was 56.8%.
